Reference: PubChem BioAssay
“And” between values parts separate entries of the source, which are not always exact repeats. Equal values may be shown once. Results filed as inconclusive are left out. The source made the active and inactive calls.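 Rule for the calls, unless noted: active = binding below the plate cutoff, the plate median minus 3 SD, with a reading above zero; inconclusive = below the plate cutoff but reading exactly zero; inactive = the rest.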

How the values were obtained:
[1] = rapamycin-like changes in RPL19A-GFP expression – cell-based, S. cerevisiae, multiplex flow cytometry, primary screen (AID 1862; in the data active = percent of DMSO control GFP below about 86%;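 note: lower values mimic rapamycin by blocking the RPL19A rise seen in DMSO cells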); conditions: S. cerevisiae RPL19A-GFP strain, flow cytometry fluorescence, 3 h; at 10 µM; stronger effect = lower value
[2] = TOR pathway GLN3 branch reporter MEP2-GFP changes – S. cerevisiae, multiplex flow cytometry, primary screen (AID 1867;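 active = GFP response, as percent of the DMSO control, above the screen-wide mean plus 3 SD, about 139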;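 note: median GFP channel fluorescence of barcode-gated MEP2-GFP cells measured by flow cytometry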); conditions: S. cerevisiae MEP2-GFP strain, 3 h, at 10 µM, stronger effect = higher value, 100% means same as DMSO wells
[3] = TOR pathway RTG branch CIT2 reporter changes – S. cerevisiae, GFP fusion, multiplex flow cytometry, primary screen (AID 1870;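 active = percent response above a set limit, the screen-wide mean plus 3 SD, cut at about 130% in these data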;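 note: barcoded CIT2-GFP strain pooled with four other GFP strains with rapamycin as positive control; median GFP fluorescence per well over plate mean of DMSO wells so 100% = DMSO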); conditions: S. cerevisiae CIT2-GFP expression, 3 h, at 10 µM, stronger effect = higher value
[4] = TOR pathway LAP4-GFP level changes – S. cerevisiae, multiplex flow cytometry, primary screen (AID 1873;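 active = GFP signal, as percent of the solvent control, above the screen mean plus 3 SD, about 149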); conditions: S. cerevisiae LAP4-GFP expression, 3 h, at 10 µM, stronger effect = higher value
[5] = yeast AGP1-GFP level changes, GLN3 branch – cell-based, multiplex flow cytometry, S. cerevisiae, primary screen (AID 1887;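 active = GFP signal above the screen-wide mean plus 3 SD, that is over about 124.5% of the solvent control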;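 note: AGP1-GFP fusion strain of S. cerevisiae within a five-strain barcoded multiplex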); conditions: 3 h, at 10 µM, stronger effect = higher value
[6] = reduced mouse 2C T cell binding to pMHC/ICAM-1 vesicles – MLPCN validation set, flow cytometry, LFA-1/ICAM-1 modulator project, pilot screen (AID 2523;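 active = response below a set limit, under 55% cells CD8-positive and vesicle-bound, and CD8 cells' 90th-percentile brightness under 279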;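 for vesicle binding response: mean PE anti-B7-1 fluorescence of CD8+ cells relative to row control; 100% = QL9-loaded vesicles with DMSO vehicle in the same plate row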); conditions: 2C mouse CD8+ T cells, at 7 µM, stronger effect = lower value; double positive events: measured here: CD8+/vesicle+ event percentage
[7] = target: Integrin beta-1 (Homo sapiens) + Integrin alpha-4 (Homo sapiens) (UniProt P13612+P05556); test: alpha4beta1 integrin LIBS antibody binding reduction – U937 cells, HUTS-21 mAb, flow cytometry, validation set, VLA-4 allosteric modulator project, pilot screen (AID 2674;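 active = inhibition above 50%, about 3 SD of the validation set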;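 note: antibody binding induced by the VLA-4 ligand LDV present at three times its Kd; 0% = LDV ligand with antibody and no compound and 100% = antibody without LDV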); conditions: HUTS-21 LIBS mAb binding, at 6.7 µM, stronger effect = higher value, binding induced by LDV ligand
Chain of Integrin beta-1 (Homo sapiens) + Integrin alpha-4 (Homo sapiens) (P05556 whole entry, looked up): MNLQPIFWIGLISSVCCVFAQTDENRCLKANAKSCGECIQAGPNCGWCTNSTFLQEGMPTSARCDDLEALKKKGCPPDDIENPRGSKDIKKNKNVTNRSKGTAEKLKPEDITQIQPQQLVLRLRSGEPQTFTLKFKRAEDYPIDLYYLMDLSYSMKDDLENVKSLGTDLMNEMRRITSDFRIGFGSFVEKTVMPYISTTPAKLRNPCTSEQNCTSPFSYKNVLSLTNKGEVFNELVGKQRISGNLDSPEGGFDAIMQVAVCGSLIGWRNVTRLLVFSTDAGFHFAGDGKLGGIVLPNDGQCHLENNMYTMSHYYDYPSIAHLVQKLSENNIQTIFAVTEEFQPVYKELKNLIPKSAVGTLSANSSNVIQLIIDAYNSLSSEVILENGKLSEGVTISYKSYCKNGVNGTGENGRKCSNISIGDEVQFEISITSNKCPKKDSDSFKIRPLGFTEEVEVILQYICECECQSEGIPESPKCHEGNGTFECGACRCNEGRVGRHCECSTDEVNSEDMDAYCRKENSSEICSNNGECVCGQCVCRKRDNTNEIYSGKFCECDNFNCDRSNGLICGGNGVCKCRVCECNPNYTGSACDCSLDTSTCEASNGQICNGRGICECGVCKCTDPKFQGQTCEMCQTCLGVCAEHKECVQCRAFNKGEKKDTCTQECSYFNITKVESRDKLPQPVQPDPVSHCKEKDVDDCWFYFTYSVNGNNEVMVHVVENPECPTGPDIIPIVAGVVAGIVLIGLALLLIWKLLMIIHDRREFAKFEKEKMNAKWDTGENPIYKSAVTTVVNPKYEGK
Chain of Integrin beta-1 (Homo sapiens) + Integrin alpha-4 (Homo sapiens) (P13612 whole entry, looked up): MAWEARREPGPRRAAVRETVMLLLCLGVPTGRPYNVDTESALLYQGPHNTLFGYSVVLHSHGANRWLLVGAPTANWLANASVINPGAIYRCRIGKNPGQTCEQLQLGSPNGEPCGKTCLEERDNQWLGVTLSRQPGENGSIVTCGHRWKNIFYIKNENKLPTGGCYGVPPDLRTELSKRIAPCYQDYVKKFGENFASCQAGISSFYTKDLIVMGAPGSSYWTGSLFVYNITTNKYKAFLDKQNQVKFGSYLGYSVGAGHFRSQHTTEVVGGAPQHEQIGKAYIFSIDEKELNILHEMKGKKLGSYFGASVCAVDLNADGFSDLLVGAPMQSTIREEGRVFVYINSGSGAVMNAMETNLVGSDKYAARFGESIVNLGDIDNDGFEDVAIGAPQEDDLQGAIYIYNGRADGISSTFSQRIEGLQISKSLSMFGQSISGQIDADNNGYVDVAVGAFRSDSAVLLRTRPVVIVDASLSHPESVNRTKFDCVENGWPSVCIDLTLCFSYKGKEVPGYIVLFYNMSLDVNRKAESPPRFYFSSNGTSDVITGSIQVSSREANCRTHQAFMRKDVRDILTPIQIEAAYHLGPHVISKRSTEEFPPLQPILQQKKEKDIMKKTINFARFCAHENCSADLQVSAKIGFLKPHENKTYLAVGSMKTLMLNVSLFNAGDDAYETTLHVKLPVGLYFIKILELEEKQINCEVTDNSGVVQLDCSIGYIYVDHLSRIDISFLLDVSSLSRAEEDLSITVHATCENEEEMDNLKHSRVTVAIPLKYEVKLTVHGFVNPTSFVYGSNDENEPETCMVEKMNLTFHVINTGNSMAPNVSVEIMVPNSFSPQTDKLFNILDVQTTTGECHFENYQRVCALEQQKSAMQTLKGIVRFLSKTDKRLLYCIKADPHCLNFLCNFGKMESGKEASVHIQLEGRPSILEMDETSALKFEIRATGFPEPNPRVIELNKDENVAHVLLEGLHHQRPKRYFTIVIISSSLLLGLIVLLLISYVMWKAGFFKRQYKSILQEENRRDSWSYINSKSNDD

[8] = calorie-restriction mimetic ROS inhibitors, yeast – validation compound set, pilot screen (AID 2706;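 active = superoxide response below 65% of plate, a cut near 3 SD across the whole screen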;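 note: yeast exposed to compound for one week at 30 degrees C before staining; 100% = mean of all compound wells on the same plate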); conditions: S. cerevisiae aging, superoxide DHE fluorescence; at 10 µM; stronger effect = lower value
[9] = target: Beta-adrenergic receptor kinase 1 (Homo sapiens) (UniProt P25098); test: GRK2 binders displacing RNA aptamer, biochemical, validation, human GRK2, bead flow cytometry (AID 488806;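 active = aptamer binding inhibition above 30%, about 3 SD of noise from non-fluorescent compounds; inactive = inhibition at or below 30%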); conditions: bead-bound GRK2, FAM-aptamer displacement, at 10 µM, stronger effect = higher value
Chain of Beta-adrenergic receptor kinase 1 (Homo sapiens) (P25098 whole entry, looked up): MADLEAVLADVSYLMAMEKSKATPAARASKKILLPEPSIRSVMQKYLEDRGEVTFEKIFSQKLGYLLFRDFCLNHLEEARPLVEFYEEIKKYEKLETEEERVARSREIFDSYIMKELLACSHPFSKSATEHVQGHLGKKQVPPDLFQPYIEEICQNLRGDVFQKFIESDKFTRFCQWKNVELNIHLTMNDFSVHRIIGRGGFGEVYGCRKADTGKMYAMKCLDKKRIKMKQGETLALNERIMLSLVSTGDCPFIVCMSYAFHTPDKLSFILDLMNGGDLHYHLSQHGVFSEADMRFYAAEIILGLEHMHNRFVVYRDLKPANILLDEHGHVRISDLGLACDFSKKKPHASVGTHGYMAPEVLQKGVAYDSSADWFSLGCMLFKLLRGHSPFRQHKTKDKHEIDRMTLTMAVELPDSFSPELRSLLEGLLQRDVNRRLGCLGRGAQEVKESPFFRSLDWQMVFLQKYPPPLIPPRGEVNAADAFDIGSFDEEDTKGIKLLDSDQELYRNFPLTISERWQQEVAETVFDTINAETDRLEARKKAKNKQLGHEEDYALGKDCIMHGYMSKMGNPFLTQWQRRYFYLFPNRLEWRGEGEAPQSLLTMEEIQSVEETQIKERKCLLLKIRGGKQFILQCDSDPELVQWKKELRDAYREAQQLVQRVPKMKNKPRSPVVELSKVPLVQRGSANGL

[10] = target: Beta-2 adrenergic receptor (Homo sapiens) (UniProt P07550); test: agonist-induced loss of surface beta2AR – cell-based, FAP fluorogen, flow cytometry, validation set, pilot screen (AID 504459;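 active = percent response above 42, roughly 3 SD of non-fluorescent test compounds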;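 note: agonist-driven loss of surface beta2AR via internalization measured by FAP dye flow cytometry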); conditions: Am2.2-beta2AR cells, at 10 µM, stronger effect = higher value
Chain of Beta-2 adrenergic receptor (Homo sapiens) (P07550 whole entry, looked up): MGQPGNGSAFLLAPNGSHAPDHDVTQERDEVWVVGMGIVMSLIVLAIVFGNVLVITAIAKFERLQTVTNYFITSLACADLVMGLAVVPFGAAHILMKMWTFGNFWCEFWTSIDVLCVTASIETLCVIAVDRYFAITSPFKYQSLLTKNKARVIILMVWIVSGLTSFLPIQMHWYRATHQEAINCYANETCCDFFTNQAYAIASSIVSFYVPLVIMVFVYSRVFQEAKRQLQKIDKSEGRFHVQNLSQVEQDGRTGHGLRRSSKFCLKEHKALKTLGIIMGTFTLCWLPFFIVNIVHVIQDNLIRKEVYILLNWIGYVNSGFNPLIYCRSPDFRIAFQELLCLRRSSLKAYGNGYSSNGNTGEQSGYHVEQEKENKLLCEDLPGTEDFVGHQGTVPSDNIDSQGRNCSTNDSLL

[11] = target: AP-2 complex subunit beta (Homo sapiens) (UniProt P63010); test: beta-arrestin/AP2 interaction blockers – biochemical, validation set, GST-AP2 beads, flow cytometry, pilot screen (AID 504541;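 active = inhibition above 54%, about 3 SD of non-fluorescent compounds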;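 note: AP2 carries R879A mutation and is captured from E. coli lysate; bead-bound FITC arrestin peptide fluorescence measuring arrestin peptide binding to AP2; 0% = DMSO wells and 100% = excess unlabeled arrestin peptide control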); conditions: FITC arrestin peptide, at 10 µM, stronger effect = higher value, AP2 beta2 appendage fragment, R879A mutant
Chain of AP-2 complex subunit beta (Homo sapiens) (P63010 whole entry, looked up, the tested form may be a part, one chain of several): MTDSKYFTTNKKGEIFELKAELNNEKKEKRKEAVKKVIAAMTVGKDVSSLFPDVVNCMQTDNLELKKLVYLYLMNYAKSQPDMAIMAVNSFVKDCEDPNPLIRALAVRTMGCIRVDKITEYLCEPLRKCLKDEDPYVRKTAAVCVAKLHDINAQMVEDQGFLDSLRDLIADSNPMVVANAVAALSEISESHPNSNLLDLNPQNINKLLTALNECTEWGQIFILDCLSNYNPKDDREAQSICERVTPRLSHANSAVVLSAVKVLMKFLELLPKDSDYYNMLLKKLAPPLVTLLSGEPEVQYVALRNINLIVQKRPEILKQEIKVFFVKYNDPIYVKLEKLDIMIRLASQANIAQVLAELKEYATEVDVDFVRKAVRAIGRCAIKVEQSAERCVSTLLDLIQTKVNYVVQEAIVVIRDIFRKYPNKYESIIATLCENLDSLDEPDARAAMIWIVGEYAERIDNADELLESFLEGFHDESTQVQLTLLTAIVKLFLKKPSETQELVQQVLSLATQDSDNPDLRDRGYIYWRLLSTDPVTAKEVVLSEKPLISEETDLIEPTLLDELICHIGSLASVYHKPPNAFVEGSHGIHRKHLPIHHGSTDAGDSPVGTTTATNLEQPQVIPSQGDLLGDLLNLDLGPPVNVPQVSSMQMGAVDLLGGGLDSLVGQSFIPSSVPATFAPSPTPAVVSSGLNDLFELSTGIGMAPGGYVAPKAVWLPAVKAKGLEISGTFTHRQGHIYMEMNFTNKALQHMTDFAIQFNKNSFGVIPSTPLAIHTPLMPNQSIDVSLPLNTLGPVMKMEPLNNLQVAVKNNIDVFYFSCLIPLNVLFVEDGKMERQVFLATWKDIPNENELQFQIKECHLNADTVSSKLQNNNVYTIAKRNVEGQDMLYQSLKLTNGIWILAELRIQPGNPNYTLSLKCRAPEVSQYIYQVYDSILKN

[12] = cytosolic pH regulators acting via V-ATPase – S. cerevisiae, pHLuorin, HTS validation (AID 504600; in the data active = response above about 15%;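 note: plate controls were DMSO for no effect and reference compound for full effect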); conditions: V-ATPase proton transport, at 10 µM, stronger effect = higher value
[13] = system: anti-desmoglein-3 scFv antibody binding to human DSG3; test: blockers of pathogenic pemphigus antibody–desmoglein-3 binding – biochemical, validation compound set, bead-based, flow cytometry, pilot screen (AID 588368); conditions: Protein G beads, DSG3-Fc, scFv-GFP binding, at 10 µM, stronger effect = lower value;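 note: signal is the median channel fluorescence of bead-bound GFP antibody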
[14] = Nile Red efflux blockade in pump-expressing yeast – validation compound set, multiplex, phenotypic, pilot screen (AID 588506;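 active = efflux inhibition above 0.42, the validation set average plus 4 SD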;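 note: Nile Red retained in cells so higher fluorescence means more efflux inhibition; 0 = negative control wells and 1 = enniatin B 25 µM full block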); conditions: S. cerevisiae pump-expressing triplex, Nile Red efflux flow cytometry; at 10 µM; stronger effect = higher value; the pumps come from Candida albicans
[15] = target: ATP-binding cassette sub-family B member 6 (Homo sapiens) (UniProt Q9NP58); test: blockers of ABCB6-driven porphyrin uptake – K562-ABCB6 cells, flow cytometry, validation set, pilot screen (AID 588550;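 active = inhibition above the screen-wide mean plus 3 SD, about 51%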;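 note: 0% = DMSO wells and 100% = benzethonium chloride 70 µM positive control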); conditions: K562-ABCB6 porphyrin accumulation, 1 h, at 10 µM, stronger effect = higher value
Chain of ATP-binding cassette sub-family B member 6 (Homo sapiens) (Q9NP58 whole entry, looked up): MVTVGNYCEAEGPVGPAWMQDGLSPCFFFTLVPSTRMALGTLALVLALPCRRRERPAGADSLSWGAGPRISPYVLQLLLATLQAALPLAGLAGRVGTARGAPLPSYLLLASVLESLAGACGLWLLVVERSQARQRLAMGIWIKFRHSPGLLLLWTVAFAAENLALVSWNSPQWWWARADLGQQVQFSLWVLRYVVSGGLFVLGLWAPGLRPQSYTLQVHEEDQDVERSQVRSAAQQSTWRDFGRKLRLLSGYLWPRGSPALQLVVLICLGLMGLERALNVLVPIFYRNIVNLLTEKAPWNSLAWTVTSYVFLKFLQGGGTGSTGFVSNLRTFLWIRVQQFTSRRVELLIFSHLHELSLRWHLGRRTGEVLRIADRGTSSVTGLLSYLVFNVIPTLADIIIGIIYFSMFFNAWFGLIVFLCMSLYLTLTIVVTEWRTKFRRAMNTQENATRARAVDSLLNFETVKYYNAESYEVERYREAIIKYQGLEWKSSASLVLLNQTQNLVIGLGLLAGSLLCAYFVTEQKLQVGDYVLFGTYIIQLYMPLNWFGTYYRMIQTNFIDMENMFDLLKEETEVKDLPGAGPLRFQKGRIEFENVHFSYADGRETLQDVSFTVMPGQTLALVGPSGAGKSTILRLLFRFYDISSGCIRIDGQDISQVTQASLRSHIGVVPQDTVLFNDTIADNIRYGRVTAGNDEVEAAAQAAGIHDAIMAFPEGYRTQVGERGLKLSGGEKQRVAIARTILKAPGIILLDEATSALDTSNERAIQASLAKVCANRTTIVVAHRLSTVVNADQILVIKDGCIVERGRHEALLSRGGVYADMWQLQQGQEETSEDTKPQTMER

[16] = AML differentiation inducers, ER-HoxA9 marrow cells – cell-based, GFP/MAC1 double positive, flow cytometry, validation set, primary screen (AID 588685;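 active = differentiation response of at least 50%, scaled between solvent and reference control, from cells with both markers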;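 note: compound exposure lasts four days before antibody staining and flow analysis; 0% = DMSO wells and 100% = 5 µM fulvestrant positive control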); conditions: stronger effect = higher value, normalized: vehicle 0, fulvestrant 100

SMILES	percent of DMSO control GFP [1]	GFP response vs DMSO [2]	percent response of DMSO control [3]	GFP response vs DMSO [4]	GFP response, % of DMSO [5]	double positive events [6]	vesicle binding response [6]	inhibition [7]	superoxide response (% of plate) [8]	aptamer binding inhibition [9]	response [10]	inhibition [11]	response [12]	binding (% of control) [13]	efflux inhibition (fraction of control) [14]	inhibition [15]	differentiation response [16]
OC(CCN1CCCC1)(c1ccccc1)C1CCCCC1 (stereo not drawn)	87.3% (inactive)	134% (inactive)	102% (inactive)	80.9% (inactive)	89.4% (inactive)	63.6%	284% (inactive)	0.64% (inactive)	93.8% (inactive)	-1% (inactive)	6.72% (inactive)	34.9% (inactive)	-6.1% (inactive)	97.4% (inactive)	0.12 (inactive)	109% (active)	-4.91% (inactive)
CCn1c(N2CCN(CC(=O)c3c(C)n(C)c4ccc(OC)cc34)CC2)nc2c1c(=O)[nH]c(=O)n2C	101% (inactive)	104% (inactive)	97.8% (inactive)	91.4% (inactive)	99.9% (inactive)	60%	206% (inactive)	-18.1% (inactive)	100% (inactive)	1% (inactive)	-1.41% (inactive)	12.1% (inactive)	-2.91% (inactive)	101% (inactive)	-0.26 (inactive)	23% (inactive)	-2.69% (inactive)
CCN1C(=O)C(CC(=O)Nc2ccc(F)cc2)N(Cc2ccco2)C1=S (stereo not drawn)	99% (inactive)	102% (inactive)	95.1% (inactive)	106% (inactive)	114% (inactive)	62.4%	194% (inactive)	15.1% (inactive)	107% (inactive)	5% (inactive)	-17.8% (inactive)	-8.85% (inactive)	1.67% (inactive)	99.9% (inactive)	-0.04 (inactive)	7% (inactive)	18.7% (inactive)
CC1(C)O[C@@H]2C[C@H]3[C@@H]4C[C@H](F)C5=CC(=O)CC[C@]5(C)[C@H]4[C@@H](O)C[C@]3(C)[C@]2(C(=O)CO)O1	97.9% (inactive)	95.6% (inactive)	89.3% (inactive)	91.5% (inactive)	92.4% (inactive)	63.8%	128% (inactive)	-2.43% (inactive)	88.9% (inactive)	37% (active)	19% (inactive)	-4.49% (inactive)	-2% (inactive)	106% (inactive)	0.25 (inactive)	12% (inactive)	34.9% (inactive)
CCOc1ccc(OCCSc2nc3ccccc3[nH]2)cc1	98.2% (inactive)	98.5% (inactive)	101% (inactive)	108% (inactive)	83.3% (inactive)	60.3%	186% (inactive)	16% (inactive)	107% (inactive)	4% (inactive)	-17.3% (inactive)	-5.21% (inactive)	1.04% (inactive)	98.7% (inactive)	0.05 (inactive)	3% (inactive)	-7.2% (inactive)
CC(=O)OCC[N+](C)(C)C	95.9% (inactive)	116% (inactive)	101% (inactive)	83.6% (inactive)	105% (inactive)	61.2% and 60.9%	178% (inactive) and 161% (inactive)	-20.7% (inactive) and 1.44% (inactive)	90.4% (inactive) and 67.4% (inactive)	4% (inactive) and 1% (inactive)	-3.17% (inactive) and -8.19% (inactive)	-8.61% (inactive) and -2% (inactive)	2.52% (inactive) and -3.48% (inactive)	102% (inactive) and 106% (inactive)	0.09 (inactive) and 0 (inactive)	6% (inactive) and 10% (inactive)	2.46% (inactive) and -2.03% (inactive)
COc1cc(/C=C/C(=O)O)cc(S(=O)(=O)NCCCO)c1OC	97.3% (inactive)	98.5% (inactive)	91% (inactive)	116% (inactive)	105% (inactive)	59.6%	157% (inactive)	6.4% (inactive)	95.1% (inactive)	5% (inactive)	8.94% (inactive)	-5.7% (inactive)	-0.12% (inactive)	96.6% (inactive)	-0.13 (inactive)	5% (inactive)	-15.2% (inactive)
Cn1c(=S)n(C)c2ccccc21	99.2% (inactive)	104% (inactive)	94.4% (inactive)	110% (inactive)	104% (inactive)	61.4%	264% (inactive)	16.8% (inactive)	104% (inactive)	3% (inactive)	25.9% (inactive)	0.89% (inactive)	-1.79% (inactive)	105% (inactive)	0.08 (inactive)	7% (inactive)	-4% (inactive)
CC(C)(C)C(=O)N1CCCC1C(=O)O (stereo not drawn)	104% (inactive)	96.6% (inactive)	99% (inactive)	99.5% (inactive)	106% (inactive)	65.6%	141% (inactive)	4.84% (inactive)	95.6% (inactive)	11% (inactive)	-4.87% (inactive)	-2.34% (inactive)	-11% (inactive)	103% (inactive)	-0.04 (inactive)	2% (inactive)	11.8% (inactive)
